We go through 33 molecules from ChEMBL document CHEMBL3988442, “University of Dundee, Small-Polar-MMV Screening Library” (2021).

Screen size: about 48,000 compounds; about 13,000 (27%) showed an effect of 50% or more. The list shows a part of the results.

This experiment has as its system Wolbachia pipientis. Put plainly: Anti-Wolbachia Cell-Based Screen. In kind it is functional. Further details: scale not given: in the data most compounds retested in dose-response had high values. The conditions noted are these: 5 µM.
Take `CN(C)C[C@H]1C[C@@H](CO)CN(C(=O)c2cc(=O)[nH]c3cc(F)ccc23)C1`: the “Percent Effect” value was -10.33%.

Turning to `Cc1cnc(NCCCN2CCCCC2CO)nc1` (stereo not drawn), the “Percent Effect” value is given as 67.94%.

With `O=C(CN1CCCC(c2ccc(C(=O)O)cc2)C1)NC1CC1` (stereo not drawn), the “Percent Effect” value is on record as -9.643%.

For the molecule `CCCC(=O)Nc1cc2c(cc1OC)NC(=O)CC2c1ccc(CC)o1` (stereo not drawn), the “Percent Effect” value is reported as 133.6%.

Consider `COC(=O)c1ccc(C2CC(=O)Oc3cc(C)[nH]c(=O)c32)cc1` (stereo not drawn), for which the “Percent Effect” value is on record as -3.935%.

Regarding `O=C(Cn1cc(-c2ccccc2)cn1)NC(C1CC1)C1CC1`, the “Percent Effect” value is reported as 101.4%.

Consider `CC1CCN(S(=O)(=O)NCCCn2cncn2)CC1`, for which the “Percent Effect” value was 4.517%.

With `CC/C=C(/C)C(=O)NCc1ccnc(OC2CCOCC2)c1`, the “Percent Effect” value amounted to -6.645%.

Regarding `O=S(=O)(CC1CCCN1S(=O)(=O)C1CC1)c1ccccc1` (stereo not drawn), the “Percent Effect” value was 115.6%.

For the molecule `CN(C)C(=O)COCC1CN(CC2CCOCC2)Cc2ncn(C)c21` (stereo not drawn), the “Percent Effect” value amounted to 99.32%.

Take `COc1cccc(OC)c1CN1CC(=O)N(c2ccc(C)cc2)CC1C` (stereo not drawn): the “Percent Effect” value was found to be 7.242%.

In the case of `CC(=O)c1cc(C(=O)NC2(c3ccccc3)CCC2)n(C)c1`, the “Percent Effect” value is on record as -2.692%.

`Cc1nc(-c2ccoc2)n(CC(=O)N(C)CC(C)C)c1C`: the “Percent Effect” value is listed as 99.79%.

Turning to `O=S(=O)(c1ccc2c(c1)CCC2)N1CCCC(Cn2cncn2)C1` (stereo not drawn), the “Percent Effect” value came out at 1.903%.

Take `CC(C)(C)OC(=O)N1CCCN(Cc2ccon2)c2ccccc21`: the “Percent Effect” value is listed as 7.757%.

Regarding `CCCN(C(=O)CN1CCN(CCO)CC1)C1=CCCCC1`, the “Percent Effect” value was 10.87%.

Take `CC(C)CNC(=O)c1cc(C2CC2)nc2onc(C3CCNCC3)c12`: the “Percent Effect” value was 97.28%.

As for `O=C(NC1CCc2nccn2C1)c1ccc(NC2CC2)nc1` (stereo not drawn), the “Percent Effect” value turned out to be 9.006%.

Turning to `Cc1ccccc1CSc1nc(N)cc(N2CCCC(O)C2)n1` (stereo not drawn), the “Percent Effect” value turned out to be -23.5%.

Consider `Cc1nccn1-c1ccc(CNS(=O)(=O)N2CCCC(C)C2)cn1` (stereo not drawn), for which the “Percent Effect” value is reported as -3.486%.

As for `CN(C)c1ncccc1NC(=O)COC1CCCC1`, the “Percent Effect” value is recorded as 0.222%.

`COc1ccc(CC(=O)Nc2c(C)nc(N3CCOCC3)nc2C)cc1`: the “Percent Effect” value was determined as 11.03%.

For `CN(C)C(=O)N1CCC(c2nc3ccc(-c4ccccc4)cn3n2)CC1`, the “Percent Effect” value was 107%.

For the molecule `CNC(=O)c1cc(OC)c(OC)cc1N(C)S(C)(=O)=O`, the “Percent Effect” value is -22.7%.

Take `CC1CCCN(c2ccccc2OCC(=O)N2CCOCC2)C1` (stereo not drawn): the “Percent Effect” value was -4.736%.

Take `O=C(NCc1ccccc1CN1CCCC1=O)Nc1nncs1`: the “Percent Effect” value was -15.38%.

In the case of `COc1ccc2cc(C(=O)N3CC[C@H](CO)[C@H](O)C3)n(C)c2c1`, the “Percent Effect” value is -6.471%.

Regarding `CN(C)c1ncccc1C(=O)N1CCN(C2=NCC(C)(C)S2)CC1`, the “Percent Effect” value was determined as -14.23%.

In the case of `CN(C)c1ccc(CC(=O)N2CCOCC(O)C2)cc1` (stereo not drawn), the “Percent Effect” value was -50.44%.

Take `CN1C(=O)CCCC12CCCN(Cc1nccs1)C2.O=C(O)C(F)(F)F` (stereo not drawn): the “Percent Effect” value was -2.009%.

In the case of `CN(Cc1cc(Br)cn1C)C(=O)c1ccon1`, the “Percent Effect” value is -0.2013%.

Regarding `Cc1cn[nH]c1C1CCCN1Cc1ccc(F)c(F)c1` (stereo not drawn), the “Percent Effect” value turned out to be 102.9%.

On to `COc1ccccc1C1CNCCN1C(C)=O` (stereo not drawn), for which the “Percent Effect” value worked out at 170.5%.
